Laboratory results: PubChem BioAssay AID1159580 (chemical genetic matrix, 2015)
Where “and” joins values, the source holds several entries; their conditions need not be identical. Equal values may be shown once. In all, about 5,500 compounds went through this assay and about 2,000 (36%) were called active. Roughly 18% stayed inconclusive and do not appear here. Cut-off read from the data, not from the text of the source: active = normalized growth mostly below about 0.91 (no sharp cut-off); inconclusive = no clear call, values can overlap the other calls; inactive = mostly above about 0.92. Some of the results follow.

Assay: chemical genetic growth profiling, strain panel (AID 1159580);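 note: tested at 20 µM; growth read once vehicle control cultures reached saturation at 30 °C; 1 = growth at the plate median or of vehicle wells; lower values mean less growth of the strain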
Details: S. cerevisiae deletion strains, growth OD

Measured: normalized growth

CCN(CC)Cc1ccc(Nc2ccnc3cc(Cl)ccc23)cc1O
inactive: locus YAL021C, strain ccr4, stronger effect = lower value 0.986 | locus YAL026C, strain drs2, stronger effect = lower value 1.03 | locus YAL030W, strain snc1, stronger effect = lower value 1 | locus YBL061C, strain skt5, stronger effect = lower value 1.03 | locus YBR009C, strain hhf1, stronger effect = lower value 0.96 | locus YBR021W, strain FUR4, stronger effect = lower value 0.995 | locus YBR023C, strain chs3, stronger effect = lower value 1.03 | locus YBR171W, strain sec66, stronger effect = lower value 1.05 | locus YBR229C, strain ROT2, stronger effect = lower value 1 | locus YBR231C, strain swc5, stronger effect = lower value 0.989 | locus YBR279W, strain paf1, stronger effect = lower value 1.01 | locus YCL011C, strain gbp2, stronger effect = lower value 1 | locus YCL016C, strain dcc1, stronger effect = lower value 1.02 | locus YCL029C, strain bik1, stronger effect = lower value 1 | locus YCL061C, strain MRC1, stronger effect = lower value 1.01 | locus YCL069W, strain vba3, stronger effect = lower value 1.02 | locus YCR088W, strain abp1, stronger effect = lower value 1.03 | locus YDL005C, strain med2, stronger effect = lower value 1.04 | locus YDL035C, strain GPR1, stronger effect = lower value 1.01 | locus YDL040C, strain nat1, stronger effect = lower value 1 | locus YDL074C, strain BRE1, stronger effect = lower value 1 | locus YDL101C, strain DUN1, stronger effect = lower value 1.01 | locus YDL185W, strain tfp1, stronger effect = lower value 0.997 | locus YDL192W, strain arf1, stronger effect = lower value 0.999 | locus YDR001C, strain nth1, stronger effect = lower value 1.03 | locus YDR069C, strain doa4, stronger effect = lower value 1.01 | locus YDR101C, strain arx1, stronger effect = lower value 0.988 | locus YDR137W, strain rgp1, stronger effect = lower value 1.07 | locus YDR150W, strain NUM1, stronger effect = lower value 1.01 | locus YDR159W, strain sac3, stronger effect = lower value 0.941 | locus YDR162C, strain NBP2, stronger effect = lower value 1.02 | locus YDR195W, strain ref2 0.971 | locus YDR297W, strain sur2, stronger effect = lower value 1.02 | locus YDR318W, strain mcm21, stronger effect = lower value 1 | locus YDR334W, strain swr1, stronger effect = lower value 1.02 | locus YDR335W, strain msn5, stronger effect = lower value 1.03 | locus YDR388W, stronger effect = lower value 0.998 | locus YDR502C, strain sam2, stronger effect = lower value 0.997 | locus YEL003W, strain gim4, stronger effect = lower value 1.01 | locus YEL037C, strain rad23, stronger effect = lower value 1.03 | locus YEL061C, strain CIN8 (second series), stronger effect = lower value 1.01 | locus YEL061C, strain CIN8, stronger effect = lower value 1 | locus YER015W, strain faa2, stronger effect = lower value 1 | locus YER016W, strain bim1, stronger effect = lower value 1.03 | locus YER110C, stronger effect = lower value 0.999 | locus YER111C, strain swi4, stronger effect = lower value 1.03 | locus YER155C, strain BEM2 (second series), stronger effect = lower value 0.865 | locus YER155C, strain BEM2, stronger effect = lower value 1 | locus YER167W, strain BCK2, stronger effect = lower value 1.01 | locus YFR010W, strain ubp6, stronger effect = lower value 0.992 | locus YGL078C, strain dbp3, stronger effect = lower value 1 | locus YGL086W, strain mad1, stronger effect = lower value 0.996 | locus YGL167C, strain pmr1, stronger effect = lower value 1.01 | locus YGL173C, strain kem1, stronger effect = lower value 0.991 | locus YGL227W, strain vid30, stronger effect = lower value 1.01 | locus YGL240W, strain doc1, stronger effect = lower value 0.958 | locus YGL248W, strain PDE1, stronger effect = lower value 1.01 | locus YGL253W, strain hxk2, stronger effect = lower value 1.01 | locus YGR078C, strain PAC10, stronger effect = lower value 1 | locus YGR135W, strain pre9, stronger effect = lower value 0.994 | locus YGR229C, strain SMI1, stronger effect = lower value 1.02 | locus YGR252W, strain gcn5, stronger effect = lower value 0.96 | locus YHR013C, strain ard1, stronger effect = lower value 0.96 | locus YHR027C, strain rpn1, stronger effect = lower value 1.01 | locus YHR030C, strain SLT2, stronger effect = lower value 1.01 | locus YHR079C, strain IRE1 (second series), stronger effect = lower value 0.999 | locus YHR079C, strain IRE1, stronger effect = lower value 1.07 | locus YHR094C, strain hxt1, stronger effect = lower value 0.998 | locus YHR129C, strain ARP1, stronger effect = lower value 1 | locus YHR142W, strain chs7, stronger effect = lower value 1.03 | locus YHR200W, strain rpn10, stronger effect = lower value 0.997 | locus YIL066C, strain RNR3, stronger effect = lower value 1.02 | locus YIL073C, strain SPO22, stronger effect = lower value 1.01 | locus YIL125W, strain kgd1, stronger effect = lower value 1 | locus YIR030C, strain dcg1, stronger effect = lower value 0.997 | locus YJL092W, strain hpr5, stronger effect = lower value 1.01 | locus YJL095W, strain BCK1 (second series), stronger effect = lower value 1.01 | locus YJL095W, strain BCK1, stronger effect = lower value 1 and 1.05 | locus YJL115W, strain asf1, stronger effect = lower value 1.04 | locus YJL129C, strain trk1, stronger effect = lower value 1.01 | locus YJL134W, strain LCB3, stronger effect = lower value 1.01 | locus YJL154C, strain vps35, stronger effect = lower value 1.02 | locus YJL164C, strain tpk1, stronger effect = lower value 1 | locus YJL166W, strain qcr8, stronger effect = lower value 0.992 | locus YJL168C, strain set2, stronger effect = lower value 1 | locus YJL187C, strain SWE1 (second series), stronger effect = lower value 1 | locus YJR043C, strain POL32, stronger effect = lower value 0.996 | locus YJR066W, strain TOR1, stronger effect = lower value 0.992 | locus YJR075W, strain HOC1, stronger effect = lower value 1.01 | locus YKL009W, strain mrt4, stronger effect = lower value 0.997 | locus YKL068W, stronger effect = lower value 0.996 | locus YKL085W, strain MDH1 (second series), stronger effect = lower value 0.995 | locus YKL085W, strain MDH1, stronger effect = lower value 0.995 | locus YKL160W, strain elf1, stronger effect = lower value 1.04 | locus YKL190W, strain CNB1, stronger effect = lower value 1.01 | locus YKR001C, strain vps1, stronger effect = lower value 0.999 | locus YKR026C, strain gcn3, stronger effect = lower value 1.03 | locus YKR091W, strain srl3, stronger effect = lower value 1.02 | locus YLL001W, strain dnm1, stronger effect = lower value 1.01 | locus YLL026W, stronger effect = lower value 1.02 | locus YLL041C, strain sdh2, stronger effect = lower value 1.03 | locus YLR027C, strain aat2, stronger effect = lower value 1.01 | locus YLR039C, strain RIC1, stronger effect = lower value 1.01 | locus YLR058C, strain SHM2, stronger effect = lower value 1.01 | locus YLR102C, strain apc9, stronger effect = lower value 0.993 | locus YLR113W, strain HOG1, stronger effect = lower value 1.06 | locus YLR221C, strain rsa3, stronger effect = lower value 0.987 | locus YLR258W, strain gsy2, stronger effect = lower value 1.03 | locus YLR262C, strain YPT6 (second series), stronger effect = lower value 1.02 | locus YLR262C, strain YPT6, stronger effect = lower value 1.06 | locus YLR268W, strain sec22, stronger effect = lower value 0.993 | locus YLR320W, strain mms22, stronger effect = lower value 0.939 | locus YLR330W, strain CHS5, stronger effect = lower value 1.01 | locus YLR342W, strain FKS1 (second series), stronger effect = lower value 0.984 | locus YLR342W, strain FKS1, stronger effect = lower value 1.01 | locus YLR357W, strain rsc2, stronger effect = lower value 1.06 | locus YLR370C, strain arc18, stronger effect = lower value 1.02 | locus YLR371W, strain rom2, stronger effect = lower value 1 | locus YLR384C, strain iki3, stronger effect = lower value 1.01 | locus YLR418C, strain cdc73, stronger effect = lower value 0.98 | locus YML016C, strain PPZ1, stronger effect = lower value 1 | locus YML032C, strain rad52, stronger effect = lower value 0.99 | locus YML120C, strain ndi1, stronger effect = lower value 1.02 | locus YML124C, strain tub3, stronger effect = lower value 1.01 | locus YMR058W, strain fet3, stronger effect = lower value 0.93 | locus YMR078C, strain ctf18, stronger effect = lower value 1 | locus YMR125W, strain sto1, stronger effect = lower value 1.05 | locus YMR129W, stronger effect = lower value 1.02 | locus YMR205C, strain PFK2, stronger effect = lower value 0.983 | locus YMR223W, strain ubp8, stronger effect = lower value 1 | locus YMR231W, strain pep5, stronger effect = lower value 1.01 | locus YMR307W, strain GAS1, stronger effect = lower value 1.01 | locus YNL067W, strain RPL9B, stronger effect = lower value 1 | locus YNL071W, strain lat1, stronger effect = lower value 1.03 | locus YNL128W, strain TEP1, stronger effect = lower value 1.02 | locus YNL153C, strain GIM3, stronger effect = lower value 0.987 | locus YNL183C, strain NPR1, stronger effect = lower value 1 | locus YNL209W, strain ssb2, stronger effect = lower value 1.01 | locus YNL233W, strain BNI4, stronger effect = lower value 1 | locus YNL248C, strain rpa49, stronger effect = lower value 1.03 | locus YNL250W, strain rad50, stronger effect = lower value 0.997 | locus YNL271C, strain bni1, stronger effect = lower value 1.03 | locus YNL298W, strain CLA4, stronger effect = lower value 1.01 | locus YNL307C, strain MCK1, stronger effect = lower value 0.997 | locus YNL322C, strain KRE1 (second series), stronger effect = lower value 1.05 | locus YNR049C, strain mso1, stronger effect = lower value 1.01 | locus YNR052C, strain pop2, stronger effect = lower value 1 | locus YOL006C, strain TOP1, stronger effect = lower value 1.04 | locus YOL012C, strain htz1 1.13 | locus YOL147C, strain pex11, stronger effect = lower value 0.996 | locus YOR001W, strain rrp6, stronger effect = lower value 0.995 | locus YOR061W, strain CKA2, stronger effect = lower value 1.01 | locus YOR069W, strain VPS5, stronger effect = lower value 1 | locus YOR070C, strain gyp1, stronger effect = lower value 1.02 | locus YOR080W, strain dia2, stronger effect = lower value 1.01 | locus YOR083W, strain WHI5, stronger effect = lower value 0.986 | locus YOR106W, strain vam3, stronger effect = lower value 1.05 | locus YOR136W, strain idh2, stronger effect = lower value 0.995 | locus YOR144C, strain elg1, stronger effect = lower value 0.99 | locus YOR184W, strain ser1, stronger effect = lower value 0.992 | locus YOR231W, strain MKK1, stronger effect = lower value 1.05 | locus YOR265W, strain rbl2, stronger effect = lower value 1 | locus YOR270C, strain vph1, stronger effect = lower value 1.05 | locus YOR290C, strain snf2, stronger effect = lower value 1.02 | locus YOR316C, strain cot1, stronger effect = lower value 0.997 | locus YPL051W, strain arl3, stronger effect = lower value 1.01 | locus YPL078C, strain atp4, stronger effect = lower value 1.03 | locus YPL106C, strain sse1, stronger effect = lower value 1.05 | locus YPL240C, strain hsp82, stronger effect = lower value 1.02 | locus YPL241C, strain CIN2, stronger effect = lower value 1.01 | locus YPL256C, strain CLN2, stronger effect = lower value 1.01 | locus YPR119W, strain clb2, stronger effect = lower value 1 | locus YPR141C, strain kar3, stronger effect = lower value 1.01 | locus YPR163C, strain tif3, stronger effect = lower value 1.01 | locus YPR167C, strain met16, stronger effect = lower value 1 | strain wtn01, stronger effect = lower value 1
active: locus YDR392W, strain spt3, stronger effect = lower value 0.737
